# Where a name gives a salt, the structure may show the parent alone.
# Tested on: Saccharomyces cerevisiae BY4741 SeMeCo community
# Experiment: z-score of subpopulation abundance vs DMSO median, subpopulation auxotrophic for UM; higher = larger share of this subpopulation than in DMSO controls
# Settings: 10 µM; 24 h; SM minimal medium; subpopulation (auxotrophy): UM
# Protocol: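 Fluorescent four-plasmid SeMeCo (self-establishing metabolically cooperating S. cerevisiae BY4741 community; plasmids pH-mRuby2, pL-mWasabi, pU-eCFP, pM-TagRFP657) was grown 24 h in minimal SM medium with each Selleck FDA-approved drug at 10 µM in 384-well plates. Cells were fixed and imaged by high-content confocal microscopy. For each auxotrophic subpopulation (and the prototroph), a z-score gives the deviation from the DMSO vehicle-control population median.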
row,SMILES,z-score of subpopulation abundance
1,CN[C@@H]1[C@H](O[C@H]2[C@H](O[C@H]3[C@H](O)[C@@H](O)[C@H](N=C(N)N)[C@@H](O)[C@@H]3N=C(N)N)O[C@@H](C)[C@]2(O)C=O)O[C@@H](CO)[C@H](O)[C@H]1O [Streptomycin sulfate],0.8
2,CC(=O)OCC[N+](C)(C)C [Acetylcholine iodide],-0.32
3,OCCOCCN1CCN(C2=Nc3ccccc3Sc3ccccc32)CC1 [Quetiapine Fumarate],0.49
4,CCC1(c2ccccc2)C(=O)NCNC1=O [Primidone],0.54
5,CC(C)(C)C(=O)C(Oc1ccc(Cl)cc1)n1ccnc1 (stereo not given) [Climbazole],24.4
6,COC(=O)C1=C(C)NC(C)=C(C(=O)OC2CCCN(Cc3ccccc3)C2)C1c1cccc([N+](=O)[O-])c1 (stereo not given) [Benidipine HCl],-0.42
7,CC1=C[C@H]2C(=O)O[C@H]3C[C@@H](C/C=C(\C)C[C@@H](C)/C=C/C=C4\CO[C@H](/C1=N\O)[C@@]42O)O[C@@]1(CC[C@H](C)[C@@H](C)O1)C3.CC[C@H]1O[C@]2(CC[C@@H]1C)C[C@@H]1C[C@@H](C/C=C(\C)C[C@@H](C)/C=C/C=C3\CO[C@@H]4/C(=N\O)C(C)=C[C@@H](C(=O)O1)[C@]34O)O2 [Milbemycin Oxime],-1.12
8,Cc1c(-c2ccccc2)oc2c(C(=O)OCCN3CCCCC3)cccc2c1=O [Flavoxate HCl],0.71
9,O=C1OCCN1/N=C/c1ccc([N+](=O)[O-])o1 [Furazolidone],-6.39
10,COc1ccc(Cc2cnc(N)nc2N)cc1OC [Diaveridine],-0.39
11,CC(C[N+](C)(C)C)OC(N)=O (stereo not given) [Bethanechol chloride],-0.21
12,Oc1ccc(Cl)c2cccnc12 [Cloxiquine],6.45
13,O=C(O)Cc1ccccc1Nc1c(Cl)cccc1Cl [Diclofenac acid],-0.58
14,CC(C)n1c(/C=C/C(O)CC(O)CC(=O)O)c(-c2ccc(F)cc2)c2ccccc21 (stereo not given) [Fluvastatin Sodium],8.31
15,O=C1CN2Cc3c(ccc(Cl)c3Cl)N=C2N1 [Anagrelide HCl],0.39
16,OCCN1CCN(CC/C=C2/c3ccccc3Sc3ccc(C(F)(F)F)cc32)CC1 [Flupenthixol dihydrochloride],-0.35
17,Cc1ncc([N+](=O)[O-])n1CC(O)CCl (stereo not given) [Ornidazole],-0.4
18,CC1=C(C(=O)O)N2C(=O)[C@@H](NC(=O)[C@H](N)c3ccc(O)cc3)[C@H]2SC1 [Cefadroxil hydrate],-0.45
19,C[C@](N)(Cc1ccc(O)c(O)c1)C(=O)O [Methyldopa],-0.7
20,C#CCN[C@@H]1CCc2ccccc21 [Rasagiline],0.58

row,SMILES,z-score of subpopulation abundance
1,Cc1cc2c(s1)Nc1ccccc1N=C2N1CCN(C)CC1 [Olanzapine],0.07
2,Cc1nnc(SCC2=C(C(=O)O)N3C(=O)[C@@H](NC(=O)Cn4cnnn4)[C@H]3SC2)s1 [Cefazolin Sodium],0.25
3,CC1(C)[C@H](C(=O)O)N2C(=O)C[C@H]2S1(=O)=O [Sulbactam],-0.39
4,CC(=O)N1CCN(c2ccc(OCC3COC(Cn4ccnc4)(c4ccc(Cl)cc4Cl)O3)cc2)CC1 (stereo not given) [Ketoconazole],-0.23
5,Cc1ccc2c(Cl)cc(Cl)c(O)c2n1 [Chlorquinaldol],-1.95
6,O=C(O)CCc1nc(-c2ccccc2)c(-c2ccccc2)o1 [Oxaprozin],-3.67
7,COC(=O)C1=C(C)NC(C)=C(C(=O)OCCN2CCN(C(c3ccccc3)c3ccccc3)CC2)C1c1cccc([N+](=O)[O-])c1 (stereo not given) [Manidipine],-0.6
8,Nc1cc(C(Cl)=C(Cl)Cl)c(S(N)(=O)=O)cc1S(N)(=O)=O [Clorsulon],0.16
9,Cc1c(-c2ccc(O)cc2)n(Cc2ccc(OCCN3CCCCCC3)cc2)c2ccc(O)cc12 [Bazedoxifene HCl],-0.08
10,CC[C@@]1(O)C(=O)OCc2c1cc1n(c2=O)Cc2cc3cc(O)ccc3nc2-1 [Hydroxy Camptothecine],-4.43
11,COc1ccc(CC2c3cc(OC)c(OC)cc3CC[N+]2(C)CCC(=O)OCCCCCOC(=O)CC[N+]2(C)CCc3cc(OC)c(OC)cc3C2Cc2ccc(OC)c(OC)c2)cc1OC (stereo not given) [Atracurium Besylate],-0.21
12,Cc1c(Nc2ncccc2C(=O)O)cccc1C(F)(F)F [Flunixin Meglumin],0.51
13,CCCN[C@H]1CCc2nc(N)sc2C1 [Pramipexole],0.05
14,C#C[C@]1(O)CC[C@H]2[C@@H]3CCc4cc(O)ccc4[C@H]3CC[C@@]21C [Ethinyl Estradiol],-1.64
15,COc1cc(N)c(Cl)cc1C(=O)NC1CCN(CCCOc2ccc(F)cc2)CC1OC (stereo not given) [Cisapride],-0.35
16,C#C[C@]1(O)CC[C@H]2[C@@H]3CCC4=CC(=O)CC[C@@H]4[C@H]3C(=C)C[C@@]21CC [Etonogestrel],0.08
17,O=S1(=O)CCN(CN2CCS(=O)(=O)NC2)CN1 [Taurolidine],0.3
18,N[C@@H]1CN(c2c(F)cc3c(=O)c(C(=O)O)cn([C@@H]4C[C@@H]4F)c3c2Cl)CC12CC2 [Sitafloxacin Hydrate],1.53
19,CCCCN1CCCCC1C(=O)Nc1c(C)cccc1C (stereo not given) [Bupivacaine HCl],0.27
20,CCCNCC(O)COc1ccccc1C(=O)CCc1ccccc1 (stereo not given) [Propafenone HCl],0.94
